Measured values: PubChem BioAssay (NCATS)
Values without a mark were called inactive. No rule for the calls is given here.

Test system: HIV-1 nucleocapsid protein NCp7 (binding to TG oligonucleotide)
Test: HIV Nucleocapsid (AID 346);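 also: potency is for inhibitors that block NC binding and lower polarization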
Conditions: HIV-1 NC / fluorescein-TGTGTGTG probe, fluorescence polarization
Procedure, shortened: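 Fluorescence polarization readout: labelled TG4xF oligo (10 nM) with 100 nM nucleocapsid protein, high-salt (250mM NaCl) Hepes pH 7.5 buffer containing zinc and fresh reducing agents. Compounds added by pin tool; incubation 1 hr, room temperature.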
Potency is read from the fitted curve at half-maximal effect.

Row | Structure (SMILES) | Potency [µM]
1 | CN1CCN(c2ncnc3ccc(-c4ccccc4Cl)cc23)CC1 | > 20
2 | Cc1ccccc1-c1ccc2ncnc(N3CCOCC3)c2c1 | > 20
3 | COc1cccc(Cn2c(=O)cnc3cnc(OCc4ccccc4)nc32)c1 | > 20
4 | COc1ccc(Oc2ncc3nc(-c4ccc(Cl)cc4)c(=O)n(CCC#N)c3n2)cc1 | > 20
5 | COc1ccc(C(=O)N2CCC3(CC2)CCN(c2cccc(-c4ccccc4)c2)CC3)cc1 | > 20
6 | CS(=O)(=O)N1CCC2(CCCN(C(=O)Nc3cccc(C#N)c3)C2)CC1 | > 20
7 | COCC(=O)N1CCC[C@@]2(CCN(Cc3cc(C(F)(F)F)cc(C(F)(F)F)c3)C2)C1 | > 20
8 | CN(C)C(=O)c1ccc(-c2cncnc2N2CCNCC2)cc1 | > 20
9 | c1ccc(C(c2ccccc2)N2CCCC3(CCNCC3)C2)cc1 | > 20
10 | Cc1nc2cnc(Nc3ccccc3)nc2n(C2CC2)c1=O | > 20
11 | CN(C)Cc1ccccc1-c1nccc(NC2CC2)n1 | > 20
12 | O=c1c(CCc2ccccc2)nc2cnc(N3CCNCC3)nc2n1-c1ccccc1 | > 20
13 | COCCn1c(=O)c(-c2ccc(Cl)cc2)nc2cnc(OCc3ccccc3)nc21 | > 20
14 | COc1ccc(CNc2nc(-c3ccccc3OC)nc3ccccc23)c(OC)c1 | > 20
15 | COc1ccc2[nH]cc(CCNc3ncncc3-c3c(C)noc3C)c2c1 | > 20
16 | COc1ccc(CNc2ncncc2-c2ccc3c(c2)OCO3)c(OC)c1 | > 20
17 | Cn1c(=O)c(-c2ccccc2)nc2cnc(Oc3ccccc3)nc21 | > 20
18 | CN(C)c1nc(-c2cccc(NS(C)(=O)=O)c2)nc2ccccc12 | > 20
19 | CN1CCN(c2ncc3ncc(=O)n(-c4ccccc4)c3n2)CC1 | > 20
20 | O=c1c(-c2ccccc2)nc2cncnc2n1-c1ccccc1 | > 20
21 | CN(C)c1ncc2nc(-c3cccc(C#N)c3)c(=O)n(CCC#N)c2n1 | > 20
22 | NCCn1c(=O)c(CCc2ccccc2)nc2cncnc21 | > 20
23 | COc1ccc(C(=O)N2CCC[C@@]3(CCN(Cc4ccc(C#N)cc4)C3)C2)cc1 | > 20
24 | O=C(c1csnn1)N1CCC2(CCCN(Cc3ccccc3)C2)CC1 | > 20
25 | COc1ccc(C(=O)N2CCC3(CCN(Cc4ccncc4)CC3)CC2)cc1 | > 20
